From PubChem BioAssay
GLP-1R agonist = agonists of human GLP-1 receptor; P43220; HEK293 GLP-1R CRE-luciferase, luminescence, 4-6 h; cells express a hypersensitive GLP-1R form; Potency, µM (highest dose often 45.6 µM), actives largely listed as activators; hit rate 0.007% among 380,000; AID 624172
RGS4 inh = human RGS4 inhibition; hit rate 0.039% among 390,000; Potency, µM (highest dose often 114 µM), hits mostly inhibitors; Transcreener GDP fluorescence polarization, RGS4-accelerated GTP hydrolysis; AID 504845; P49798; further: nearly all actives have a fitted effect of over 75% in size
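MLSMR compounds (23 nl, pin-transferred) preincubated 10 min at room temperature with a 500nM (2x) first reagent, then RGS4 at 900nM (2x) plus Transcreener GDP mix added; fluorescence polarization (620/688 nm) read before and after 90 min at 30 °C.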
PTHR1 agonist = PTHR1 (human) receptor agonism | HEK293 GP2 PTHR1 cells, GloSensor cAMP luminescence, 1 h | Potency, µM (doses to about 115 µM), most hits filed as activators | hit rate 0.075% among 410,000; further: nearly all actives have a fitted effect of over 55% in size
Target sequence (Q03431 whole entry, looked up): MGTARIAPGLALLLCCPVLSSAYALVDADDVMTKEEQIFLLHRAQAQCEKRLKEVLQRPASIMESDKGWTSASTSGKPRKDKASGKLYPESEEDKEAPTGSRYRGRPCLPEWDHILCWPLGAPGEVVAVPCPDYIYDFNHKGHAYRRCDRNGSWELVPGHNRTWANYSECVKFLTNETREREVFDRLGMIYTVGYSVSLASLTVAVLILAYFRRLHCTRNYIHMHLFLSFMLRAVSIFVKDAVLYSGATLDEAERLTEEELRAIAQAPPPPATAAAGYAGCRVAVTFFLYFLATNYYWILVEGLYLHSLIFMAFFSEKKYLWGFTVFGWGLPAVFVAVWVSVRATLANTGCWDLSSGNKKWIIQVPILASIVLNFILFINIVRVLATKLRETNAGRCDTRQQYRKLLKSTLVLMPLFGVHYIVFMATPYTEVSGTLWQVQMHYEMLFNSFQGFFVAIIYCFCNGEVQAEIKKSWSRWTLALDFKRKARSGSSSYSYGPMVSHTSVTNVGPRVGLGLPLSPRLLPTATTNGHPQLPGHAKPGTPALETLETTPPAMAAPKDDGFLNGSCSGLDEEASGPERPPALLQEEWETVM
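HEK-293-derived GP2 cells expressing PTHR1 and a GloSensor cAMP reporter, 3,000/well, plated overnight, given luciferin plus IBMX (each 0.5 mM as added) for 1 h at 37 °C, then compound for 1 h at 37 °C. Luminescence was read after 15 min at room temperature.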
GLP-1R inv ag = GLP-1 receptor (human) inverse agonism; P43220; HEK293 GLP-1R CRE-luciferase, luminescence, 24 h; GLP-1R form is constitutively active; Potency, µM (series often up to 38.3 µM), most hits filed as inhibitors; hit rate 1.6% among 410,000; further: nearly all actives have a fitted effect of over 55% in size
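Cells are plated, allowed 12 hours at 37 deg C, then treated with compounds for 24 hr before luciferase detection reagent is added and luminescence is read after 12 min at room temperature. The HEK293 line carries constitutively active GLP-1R with a cAMP-responsive reporter.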
GCN5L2 inh = blocks human GCN5L2 histone acetyltransferase; Q92830; GCN5L2 HAT assay, ThioGlo1 CoA-SH fluorescence; Potency, µM (titrated, usually from 58.9 µM), usual class: inhibitors; hit rate 0.21% among 390,000; AID 504327
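qHTS, 1536-well. 20nM enzyme, pH 7.5 HEPES/EDTA/Tween-20 buffer; 15 min compound preinc., RT. Start: 75uM H3(1-25), 70uM AcCoA, 50uM ThioGlo1. Read Ex340/Em540 at t=0 (autofluorescence flag) and t=20 min.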
HEK293 tox = cytotoxicity counter-screen for GLP-1 receptor inverse agonists; AID 624418; Potency, µM (titrated, usually from 38.3 µM), actives largely listed as inhibitors; HEK293 cAMP-luciferase reporter cells, luminescence, 24 h; hit rate 0.13% among 410,000;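 further: loss of luciferase light is scored as toxicity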
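Quantitative HTS format, 1536 wells, 200 cells/uL seeded. Compounds: 23 nL, 24 h, 37 °C. Detection: luciferase reagent, luminescence at 12 min RT; decreased signal taken as cytotoxic.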
A number is an active result; – = inactive; ? = inconclusive; · = not tested or not shown; [ ] = another dose, or the depositor's remark. Most compounds without a hit are left out; they make up all but 1.8% or so of the library. The call rests on the fitted dose curve; in most records, active means well fitted curve in the direction sought with a large enough effect; inconclusive means small, poorly fitted or top-dose-only effect, or another doubt; inactive means no such curve, though single readings can be large; an effect the other way counts as inactive or inconclusive.

SMILES	GLP-1R agonist	RGS4 inh	PTHR1 agonist	GLP-1R inv ag	GCN5L2 inh	HEK293 tox
CCNc1nc(NC(C)(C)C)nc(SC(C(C)=O)C(C)=O)n1	–	–	–	8.9µM	–	–
NS(=O)(=O)c1ccc(CCNCc2ccccc2OCc2ccc(Cl)cc2)cc1	–	–	–	7.94µM	–	–
Cc1ccc(F)c([C@H]2[C@H]3C=CC[C@@H](C)[C@@H]3C(=O)N2Cc2ccccc2)c1	–	–	–	10µM	–	–
Oc1ccc(Cc2ccccc2)c2cccnc12	–	–	–	6.31µM	·	–
CCOC(=O)[C@H](CCc1ccccc1)NC(C)C(=O)N1CC2(CC1C(=O)O)SCCS2 (stereo not given in full)	–	·	·	·	·	·
COc1ccc(NC(=O)CSc2nnc(-c3ccccc3)n2Cc2ccco2)c(OC)c1	–	–	–	–	–	–
CCN(CC)CCCNC(=O)c1cc(-c2ccc(Cl)c(Cl)c2)on1	–	–	–	5.6µM	–	?
O=C(Nc1nccs1)c1cc(-c2ccccc2)nc2ccccc12	–	–	–	5µM	–	–
O=C1N[C@@H](Cc2ccccc2)C(=O)N2[C@H]1C[C@]1([C@]34C[C@H]5C(=O)N[C@@H](Cc6ccccc6)C(=O)N5[C@H]3N(S(=O)(=O)c3ccccc3)c3ccccc34)c3ccccc3N(S(=O)(=O)c3ccccc3)[C@H]21	–	–	–	–	–	–
CN1C(=S)SC(N(O)C(=O)Nc2ccc(Cl)c(Cl)c2)C1(C)C (stereo not given)	–	–	–	10µM	–	–
CCc1ccc(C2C(C(=O)Nc3ccccc3C)=C(C)Nc3nc(SCc4cccc(OC)c4)nn32)cc1 (stereo not given)	·	–	–	–	–	–
C[C@@H]1CN([C@@H](C)CO)C(=O)c2cc(Br)cnc2O[C@H]1CN(C)C(=O)Nc1ccc(F)cc1	–	·	–	–	·	–
Cc1cc(-n2c(C)nc3ccccc3c2=O)ccc1NC(=O)c1ccc(C)c([N+](=O)[O-])c1	·	–	–	–	–	–
O=C1c2cccc(OCC(=O)N3CCCc4ccccc43)c2CCN1Cc1cccnc1	–	–	–	–	–	–
CCOC(=O)c1c(C)c(C(=O)NCc2ccc(Cl)cc2)c(C)n1CC	·	–	–	–	–	–
CN1CC[C@H](CN2c3ccccc3Sc3ccccc32)C1	–	·	·	·	–	·
Cc1cc(C(=O)COC(=O)CC2Sc3ccccc3NC2=O)c(C)n1-c1cccc(C(F)(F)F)c1 (stereo not given)	–	–	–	?	–	–
CC(=O)C1=C(c2ccc(Br)cc2)C(=O)c2ccccc2C1=O	–	–	–	?	–	3.55µM
CN1CCCC(CC2Oc3ccccc3Sc3ccccc32)C1 (stereo not given)	–	–	–	5.6µM	–	?
CCCCCc1c(-c2ccc(F)cc2F)ncn1CCc1ccccc1OC	–	·	–	?	·	–
OCC1OC(Oc2cccc3ccccc23)C(O)C(O)C1O (stereo not given)	–	–	–	–	–	–
Cc1ccc(S(=O)(=O)N2CC3=C(C2)C2CC2(C)C3)cc1 (stereo not given)	–	·	–	–	·	–
O=C(NCC1CCCO1)C(c1cccs1)N(C(=O)c1ccc(-c2ccccc2)[nH]1)C1CCCC1 (stereo not given)	–	–	–	10µM	–	–
COc1cccc(NC(=O)NCc2ccccc2F)c1	–	–[11.4 µM]	–	–	–	–
O=C(CSc1nnc(CNc2ccc(F)cc2)o1)N1c2ccccc2Sc2ccccc21	–	–	–	–	–	–
SMILES	GLP-1R agonist	RGS4 inh	PTHR1 agonist	GLP-1R inv ag	GCN5L2 inh	HEK293 tox
CC(=O)Oc1ccccc1Cn1c(C)c(C(=O)NCc2ccccc2C(F)(F)F)sc1=O	–	·	–	?	·	–
O=[N+]([O-])c1ccccc1SNc1ccccc1	–	·	–	?	·	–
NC(COCc1ccccc1)c1csc(NC(=O)Nc2cccc(Cl)c2)n1 (stereo not given)	–	·	–	?	·	–
CCNC(=S)Nc1scc(-c2ccccc2)c1C(=O)OCC	–	?	–	?	–	10µM
O=S1(=O)c2ccc(Br)cc2OC(COCc2ccccc2)CN1Cc1ccccc1 (stereo not given)	–	?	–	10µM	–	–
C=C(C)CNC(=S)N/N=C/c1ccc(N2CCOCC2)cc1	–	–	–	10µM	–	?
NC(=O)Nc1cccc2ccccc12	–	–	–	–	–	–
O=C1c2ccccc2-c2onc3ccc(NCCCn4ccnc4)c1c23	–	–	–	–	–	12.6µM
Cc1cc(C)nc(NC(=O)/C=C/c2cccs2)c1	–	–	–	?	–	–
O=C(Nc1ccc2c(c1)OCCO2)c1ccc(Br)s1	–	–	–	10µM	–	?
O=C(Nc1ccc(OC(F)F)cc1)Nc1cccc(C(F)(F)F)c1	–	–	–	4.47µM	–[0.501 µM]	?
N=c1c(S(=O)(=O)c2ccccc2)cc2c(=O)n3ccccc3nc2n1C1CCCCC1	–	?	–	10µM	·	–
O=CNc1cc(-c2cccc(F)c2)cn2c(-c3ccc(F)c(Cl)c3)cnc12	–	·	–	–	·	–
CCc1ccc(CN(Cc2ccco2)C(=O)COc2ccc(Cl)cc2C)cc1	·	–	–	?	–	–
CCN(Cc1nc2ccccc2c(=O)[nH]1)C(=O)COc1ccccc1-c1ccccc1	–	–	–	11.2µM	–	?
COc1ccc(Nc2c3c(nc4ccccc24)CCC3)cc1	–	–	–	1.78µM	–	7.94µM
Cc1ccc(N(C)S(=O)(=O)c2cccc(C(=O)NC3CC(C)(C)NC(C)(C)C3)c2)cc1	–	–	–	11µM	–	–
COC(=O)C1CN(Cc2ccccc2)C(=O)C1=O (stereo not given)	–	–	–	–	·	–
CCNC(=O)c1ccc2nc(-c3ccccc3)c(-c3ccccc3)nc2c1	·	–	·	·	·	·
CCOC(=O)c1cc(-c2ccc(F)cc2)n(CCC(=O)Nc2ccccc2OC)c1C	·	–	–	10µM	–	–
CCN(CC)C(=O)c1ccc2nc(-c3ccccc3)c(-c3ccccc3)nc2c1	–	–	–	5µM	–	–
COC(=O)[C@@]12C[C@@H](CC(=O)NCc3ccccc3)C(=O)N(Cc3ccccc3)C1=CCC(C)(C)C2	·	·	–	11µM	·	–
Clc1ccc(-c2cc3ccccc3nc2N2CCOCC2)cc1	–	?	–	10µM	–	–
